The panel holds about 83,000 compounds, 20% with a hit somewhere; the sample as a whole holds those more often.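 A percent growth of 40 corresponds to 60% growth inhibition; 0 means no net growth; -100 means all cells died. Active threshold: below 10.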 Values without a mark were called inactive. Active and inactive are the calls of the source.
Tested on: ACHN renal
Experiment: NCI-60 one-dose screen, 48 h (100 = growth as untreated, 0 = no growth, -100 = all killed)
Conditions: 10 µM unless noted

SMILES	growth
CCCCCCCCCCCCCCCCCC(=O)Nc1ccc(O)cc1	104%
COc1cc(C(=O)Nc2ccc(N(C)C)cc2)cc(OC)c1OC	93.1%
CC(=O)O.[In]	104%
CC(O)c1cc[cH-]c1.[Fe+2].c1cc[cH-]c1 (configuration not stated)	89.8%
CC(=O)Nc1ccc(S(=O)(=O)Cl)cc1	113%
O=C(OCC1CC2(Cl)C(Cl)=C(Cl)C1(Cl)C2(Cl)Cl)C1C(C(=O)OCC2CC3(Cl)C(Cl)=C(Cl)C2(Cl)C3(Cl)Cl)C2(Cl)C(Cl)=C(Cl)C1(Cl)C2(Cl)Cl (configuration not stated)	95.6%
COc1ccc(/C=C/C(=O)/C=C/c2cc3ccccc3[nH]c2=O)cc1	84.1%
CC(=O)NCCN	97.2%
NC(CSC(c1ccccc1)(c1ccccc1)c1ccccc1)C(=O)NCC(=O)O (configuration not stated)	88.4%
CC(Br)c1nc2ccccc2cc1C(N)=O (configuration not stated)	109%
CC(C)(C)c1cc(C[P+](c2ccc(Cl)cc2)(c2ccc(Cl)cc2)c2ccc(Cl)cc2)cc(C(C)(C)C)c1O	98.7%
CC(C)OCC1CO1 (configuration not stated)	98.7%
N#CCc1ncc(-c2ccc(C(F)(F)F)cc2)c(NC2CCCCCC2)n1	18.4% [100 µM]
O=C(NCCNCCO)c1cc([N+](=O)[O-])cc([N+](=O)[O-])c1O	107%
CCCCS(=O)(=O)c1cc(Nc2ccc(O)c3c2C(=O)c2ccccc2C3=O)ccc1C	92.2%
Cn1c2ccccc2c2ccccc21	105%
CCCCCCCCC(=O)Nc1ccc(O)cc1	79.2%
CCCCN(CCCC)c1ccc(C(=O)O)cc1	105%

SMILES	growth
CCCCCCCCCCCCCCCCCCOP(=O)(O)O	100%
COC1=CC(c2ccc[nH]2)=N/C1=C\c1[nH]c(C)c(C(=O)CCCCC(=O)NC(C)(C)C)c1C	71.8%
O=C(CCC(=O)N(CCO)CCO)N(CCO)CCO	107%
O=C(CCl)NC1c2ccccc2Oc2ccccc21	72.4%
O=P(OCCCl)(OCCCl)C(O)c1ccccc1Cl (configuration not stated)	98.4%
Oc1ccc(Br)cc1/C=N/NC(=S)NC12CC3CC(CC(C3)C1)C2	2.67% (active)
O=C(O)COc1ccc([N+](=O)[O-])cc1Cl	102%
CC(=O)N(N=O)c1ccc([N+](=O)[O-])cc1Cl	58.9%
CC(C)(CNC1CCCCC1)OC(=O)c1ccccc1	108%
COc1ccc(-c2nnc(SCC(=O)Nc3ccc(C(=O)/C=C/c4cc(OC)c(OC)c(OC)c4)cc3)n2-c2ccccc2)cc1OC	1.79% [100 µM] (active)
CCCCCCC(C(=O)OCC)(C(=O)OCC)C1CCCCCC1	101%
O=C(NC1CCN(Cc2ccccc2)CC1)c1cc(-c2cccnc2)nc2ccc(Cl)cc12	81.2%
CC(=O)CC(=O)OC/C=C(/C)CCC=C(C)C	102%
CCn1cnc(C[C@H](NC(=O)[C@@H](NC(=O)Nc2cc(C(F)(F)F)cc(C(F)(F)F)c2)C(C)C)C(=O)OC)c1	-98.7% [100 µM] (active)
CN(C)CCOC(=O)C(C)(C)C	98.1%
CCCCCCCCCCCCCCCCNC(=S)N/N=C/c1ccc(O)cc1O	77%
CC(=O)C(CO)C(=O)Nc1ccccc1 (configuration not stated)	93.3%
COC(=O)[C@H](Cc1cn(C)cn1)NC(=O)[C@H](Cc1c[nH]c2ccccc12)NC(=O)Nc1cc(C(F)(F)F)cc(C(F)(F)F)c1	-38% [100 µM] (active)

Tested on: CAKI-1 renal
Experiment: as above
Conditions: 10 µM unless noted

SMILES	growth
CCCCCCCCCCCCCCCCCC(=O)Nc1ccc(O)cc1	95.1%
COc1cc(C(=O)Nc2ccc(N(C)C)cc2)cc(OC)c1OC	91.1%
CCn1cnc(C[C@H](NC(=O)[C@@H](NC(=O)Nc2cc(C(F)(F)F)cc(C(F)(F)F)c2)C(C)(C)C)C(=O)OC)c1	-96% [100 µM] (active)
O=C(OCC1CC2(Cl)C(Cl)=C(Cl)C1(Cl)C2(Cl)Cl)C1C(C(=O)OCC2CC3(Cl)C(Cl)=C(Cl)C2(Cl)C3(Cl)Cl)C2(Cl)C(Cl)=C(Cl)C1(Cl)C2(Cl)Cl (configuration not stated)	90.8%
COc1ccc(/C=C/C(=O)/C=C/c2cc3ccccc3[nH]c2=O)cc1	98.2%
CC(C)(C)c1cc(C[P+](c2ccc(Cl)cc2)(c2ccc(Cl)cc2)c2ccc(Cl)cc2)cc(C(C)(C)C)c1O	84.2%
CC(C)OCC1CO1 (configuration not stated)	97.9%
O=C(NCCNCCO)c1cc([N+](=O)[O-])cc([N+](=O)[O-])c1O	100%
CCCCN(CCCC)c1ccc(C(=O)O)cc1	103%
COC1=CC(c2ccc[nH]2)=N/C1=C\c1[nH]c(C)c(C(=O)CCCCC(=O)NC(C)(C)C)c1C	34.1%
O=C(CCC(=O)N(CCO)CCO)N(CCO)CCO	93.3%
O=C(CCl)NC1c2ccccc2Oc2ccccc21	64.6%
Oc1ccc(Br)cc1/C=N/NC(=S)NC12CC3CC(CC(C3)C1)C2	-35.3% (active)
O=C1C(=O)c2ccccc2C(O)=C1CCCc1ccc(Oc2ccccc2)cc1	43.3%
CC(=O)N(N=O)c1ccc([N+](=O)[O-])cc1Cl	100%
COC(=O)C(N)CC(C)C (configuration not stated)	99.7%
CC(C)(CNC1CCCCC1)OC(=O)c1ccccc1	102%
CCCCCCC(C(=O)OCC)(C(=O)OCC)C1CCCCCC1	89.9%
CN(C)CCOC(=O)C(C)(C)C	105%
CCCCCCCCCCCCCCCCNC(=S)N/N=C/c1ccc(O)cc1O	55.9%
CC(=O)C(CO)C(=O)Nc1ccccc1 (configuration not stated)	94.8%

— PubChem BioAssay (NCI)
